# From PubChem BioAssay
# “And” between values parts separate entries of the source, which are not always exact repeats. Equal entries are not always repeated. Results filed as inconclusive are left out. The source made the active and inactive calls.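 How the source made its calls, unless noted: active means compounds whose cell count with miR-34 switched on is under 0.7 times the count with it off; inactive means the rest.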
# Experiments:
# [1] = liver-stage malaria parasite growth inhibition, primary screen, cell-based, HepG2, luciferase luminescence, HepG2 viability (AID 624349; in the data active means parasite load remaining mostly below about 12%, no sharp cut-off; inactive means mostly above about 10%;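 further: 100% = mean of DMSO negative control wells on the same plate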); settings: P. berghei liver stage in HepG2, luciferase luminescence, concentration not given here; parasite load remaining: stronger effect = lower value; viability: measured here: HepG2 viability without parasites
# [2] = stimulators of nuclear beta-catenin in C2C12, primary screen, imaging, WNT3A-conditioned medium, mouse C2C12, NPC library (AID 1117326; in the data active means nuclear beta-catenin stimulation mostly above about 4.2%, no sharp cut-off; inactive means mostly below about 10%; further: reference of the scale not given here); settings: stronger effect = higher value
# [3] = stimulators of insulin release from INS-1E, primary screen, cell-based, 5 mM glucose, NPC library (AID 1117329;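 active means compound raises insulin release from rat beta cells at 5 mM glucose, no numeric limit stated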; further: reference of the scale not given here); settings: rat INS-1E insulin secretion, at 10 µM, stronger effect = higher value
# [4] = growth inhibition of GSK3B-pretreated HCT116 cells – cell-based, CellTiter-Glo, 0.2 to 20 µM (AID 1117336;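 active means compounds lowering colon cancer cell viability after pretreatment blocking the GSK3B kinase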); settings: HCT116 viability after GSK3B inhibitor, at 20 µM, stronger effect = higher value
# [5] = inhibition of endothelial tube formation, primary screen, imaging, VEGF stimulated, CD31 staining, tube area, NPC library (AID 1117340;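 active means compound that reduces growth-factor-driven endothelial tube area in a mixed cell culture, no cutoff stated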); settings: VEGF-stimulated ADSC/ECFC co-culture, at 10 µM, stronger effect = higher value
# [6] = glucagon-like peptide 1 release enhancers, primary assay, NCI-H716 cell line, NPC library (AID 1117341;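 active means compound raises GLP1 secretion from the human gut endocrine cells, with no numeric limit stated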; further: reference of the scale not given here); settings: NCI-H716 cells, at 10 µM, stronger effect = higher value
# [7] = HCT116 colon cancer cell growth inhibition, primary screen, CellTiter-Glo luminescence, NPC library (AID 1117342;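 active means compounds that lower survival of HCT116 colon cancer cells in the luminescence readout, no numeric limit stated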); settings: at 20 µM (top of the series)
# [8] = CellTiter-Glo luminescent readout of SW480 viability loss, NPC library primary (AID 1117343;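 active means compounds that lower viability of the colon cancer cells in the luminescence readout, with no numeric limit stated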); settings: CellTiter-Glo luminescence; at 20 µM (top of the series) unless noted
# [9] = decreased DLD-1 cellular survival, CellTiter-Glo luminescent readout, NPC compound collection, primary HTS (AID 1117346;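 active means compounds that lower survival of DLD-1 colon cancer cells in the luminescence readout, no cutoff given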); settings: DLD-1 viability, CellTiter-Glo luminescence; at 20 µM (top of the series)
# [10] = growth inhibition of DIPG glioma cells, dose response, cell-based, JHH-DIPG-1, MIPE4.0, CellTiter-Glo, qHTS (AID 1347062; cut-off not given, nearly all actives have AC50 up to about 27 µM;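 on AC50: cells exposed to compound for two days before readout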); settings: JHH-DIPG-1 viability, CellTiter-Glo ATP luminescence
# [11] = growth inhibition of DIPG glioma cells, dose response, cell-based, SU-DIPG-IV, MIPE4.0, CellTiter-Glo, qHTS (AID 1347063; cut-off not given, nearly all actives have AC50 up to about 30 µM;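 further: compound exposure lasted 48 hours before the viability readout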); settings: SU-DIPG-IV viability, CellTiter-Glo ATP luminescence
# [12] = viability loss in pontine glioma line – cell-based, SU-DIPG-XXV, MIPE5.0, CellTiter-Glo, qHTS, dose response (AID 1347065; cut-off not given, nearly all actives have AC50 up to about 26 µM;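 further: cells exposed to compound for 48 hours before ATP readout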); settings: CellTiter-Glo ATP luminescence
# [13] = SU-DIPG-VI glioma cell viability, MIPE4.0 library, CellTiter-Glo luminescence, qHTS (AID 1347066; cut-off not given, nearly all actives have AC50 up to about 30 µM;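 further: cells exposed to compound for 48 hours before readout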); settings: CellTiter-Glo ATP luminescence
# [14] = SU-DIPG-XXV glioma cell viability, MIPE5.0 library, qHTS (AID 1347068; cut-off not given, nearly all actives have IC50 up to about 30 µM;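 on IC50: cells exposed to compound for 48 hours before viability readout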)
# [15] = sensitizers of A549 cells to miR-34 induction, primary screen, imaging, A549 dox-inducible miR-34, nuclei and caspase counts (AID 1347080); settings: A549 miR-34 inducible, Hoechst nuclei count, 48 h
# [16] = survival rescue of mitochondrial mutant cells in low glucose, primary screen, MELAS cybrids, Rieske KO mouse fibroblasts, CellTiter-Glo (AID 1508586;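 active means mean z-score across replicates of 1.96 or higher in either the MELAS or the Rieske mutant cell line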;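 further: z relative to plate mean and SD of compound and empty wells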)
# [17] = viability rescue of complex I mutant cybrids, primary screen, cell-based, galactose medium, ATP luminescence (AID 1645843;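 active means z-score of at least 1.8 in each of two replicates, scored against plate mean and spread of sample wells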;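 further: positive z means more ATP and so rescue of galactose-driven cybrid death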); settings: complex I mutant cybrid cells, 72 h, stronger effect = higher value
# [18] = JHH-DIPG-1 glioma cell viability, MIPE5.0 library, CellTiter-Glo luminescence, qHTS (AID 1347067; cut-off not given, nearly all actives have AC50 up to about 26 µM;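 further: cells exposed to compound for 48 hours before readout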); settings: JHH-DIPG-1 glioma viability, CellTiter-Glo ATP luminescence
# [19] = phospholipid biosynthesis inhibitors in animal cells, primary screen, cell-based, LOPAC library, screen 4 (AID 1347384; call rule not given here); settings: phospholipid biosynthesis inhibition screen, at 10 µM
# [20] = stronger effect = lower value, cell number ratio, induced over uninduced
# [21] = measured here: relative caspase fold change +Dox/-Dox
# [22] = measured here: total cells with miR-34 induction, stronger effect = lower value
# [23] = measured here: total cells without miR-34 induction
# [24] = MELAS cybrid survival, CellTiter-Glo 48 h, stronger effect = higher value
# [25] = Rieske KO mouse fibroblast survival, CellTiter-Glo 72 h
smiles,measurement,setting,value
C[C@@H]1C[C@H]2[C@@H]3CCC4=CC(=O)C=C[C@]4(C)[C@@]3(Cl)[C@@H](O)C[C@]2(C)[C@@]1(OC(=O)c1ccco1)C(=O)CCl,parasite load remaining,[1],101% (inactive) and 89.2% (inactive)
same,viability,[1],90.7% and 72.5%
same,nuclear beta-catenin stimulation,[2]; at 10 µM,23.1% (inactive)
same,nuclear beta-catenin stimulation,"[2]; stimulation, at 2 µM",2.8%
same,insulin secretion stimulation,[3],-0.7% (inactive)
same,viability decrease,[4],-43% (inactive)
same,tube area decrease,[5],99.7% (active)
same,GLP1 secretion stimulation,[6],3.9% (inactive)
same,inhibition of viability,[7],67% (active)
same,viability decrease (inhibition),[8],119% (active)
same,viability decrease (inhibition),[9],95.5% (active)
same,AC50,[10],4.69 µM (active)
same,AC50,[11],13.2 µM (active)
same,AC50,[12],29.5 µM (active)
same,AC50,[13],20.9 µM (active)
same,outcome,[14],inactive
same,fold change,[15]; [20],0.786 (inactive)
same,fold change,[15]; [21],1.68
same,cell count,[15]; [22],4000
same,cell count,[15]; [23],5090
same,z-score,[16]; [24],-1.01 (inactive)
same,z-score,[16]; [25],-0.104
O=C(OC1C[C@H]2CC[C@@H](C1)[N+]21CCCC1)C(O)(c1ccccc1)c1ccccc1 (stereo partly specified),nuclear beta-catenin stimulation,[2]; at 10 µM,-1.3% (inactive)
same,nuclear beta-catenin stimulation,"[2]; stimulation, at 2 µM",-2%
same,insulin secretion stimulation,[3],1.3% (inactive)
same,viability decrease,[4],-50.2% (inactive)
same,tube area decrease,[5],10.7% (inactive)
same,GLP1 secretion stimulation,[6],-3.1% (inactive)
same,inhibition of viability,[7],7.13% (inactive)
same,viability decrease (inhibition),[8],-11.6% (inactive)
same,viability decrease (inhibition),[9],-9.1% (inactive)
same,outcome,[10],inactive
same,outcome,[11],inactive
same,outcome,[13],inactive
same,fold change,[15]; [20],1.02 (inactive)
same,fold change,[15]; [21],0.872
same,cell count,[15]; [22],10400
same,cell count,[15]; [23],10200
same,z-score,[16]; [24],-0.39 (inactive)
same,z-score,[16]; [25],0.689
COc1cc(C(C)=O)ccc1OCCCN1CCC(c2noc3cc(F)ccc23)CC1,nuclear beta-catenin stimulation,[2]; at 10 µM,1.5% (inactive)
same,nuclear beta-catenin stimulation,"[2]; stimulation, at 2 µM",0.5%
same,insulin secretion stimulation,[3],3.8% (inactive)
same,viability decrease,[4],66.1% (active)
same,tube area decrease,[5],16.7% (inactive)
same,GLP1 secretion stimulation,[6],6.5% (inactive)
same,inhibition of viability,[7],80.7% (active)
same,viability decrease (inhibition),[8],100% (active)
same,viability decrease (inhibition),[9],33.5% (inactive)
same,outcome,[11],inactive
same,fold change,[15]; [20],0.893 (inactive) and 0.919 (inactive)
same,fold change,[15]; [21],0.354 and 0.917
same,cell count,[15]; [22],6850 and 7430
same,cell count,[15]; [23],7670 and 8090
same,z-score,[16]; [24],-0.601 (inactive) and -0.433 (inactive)
same,z-score,[16]; [25],0.999 and 0.549
same,z-score,[17],-1.19 (inactive)
COC(=O)C1=C(C)NC(C)=C(C(=O)OCCN2CCN(C(c3ccccc3)c3ccccc3)CC2)C1c1cccc([N+](=O)[O-])c1 (stereo unspecified),parasite load remaining,[1],20.2% (inactive)
same,viability,[1],100%
same,nuclear beta-catenin stimulation,[2]; at 10 µM,7.1% (inactive)
same,nuclear beta-catenin stimulation,"[2]; stimulation, at 2 µM",1.4%
same,insulin secretion stimulation,[3],-1.1% (inactive)
same,viability decrease,[4],52.2% (active)
same,tube area decrease,[5],106% (active)
same,GLP1 secretion stimulation,[6],-1.8% (inactive)
same,inhibition of viability,[7],78.5% (active)
same,viability decrease (inhibition),[8],135% (active)
same,viability decrease (inhibition),[9],96.4% (active)
same,outcome,[10],inactive
same,outcome,[11],inactive
same,AC50,[12],5.9 µM (active)
same,outcome,[13],inactive
same,AC50,[18],13.2 µM (active)
same,IC50,[14],8.33 µM (active)
same,z-score,[16]; [24],-0.211 (inactive) and -0.214 (inactive) and 0.218 (inactive)
same,z-score,[16]; [25],1.09 and 0.891 and 0.572
same,z-score,[17],-1.36 (inactive)
C=CCc1cc(OC)c(O)c(C(=O)NCCO)c1,nuclear beta-catenin stimulation,[2]; at 10 µM,1.7% (inactive)
same,nuclear beta-catenin stimulation,"[2]; stimulation, at 2 µM",2.4%
same,insulin secretion stimulation,[3],-0.7% (inactive)
same,viability decrease,[4],-4.9% (inactive)
same,tube area decrease,[5],4.3% (inactive)
same,GLP1 secretion stimulation,[6],0.4% (inactive)
same,inhibition of viability,[7],-7.7% (inactive)
same,viability decrease (inhibition),[8],33.7% (inactive)
same,viability decrease (inhibition),[9],1.9% (inactive)
same,outcome,[10],inactive
same,outcome,[11],inactive
same,outcome,[13],inactive
same,fold change,[15]; [20],0.947 (inactive)
same,fold change,[15]; [21],0.662
same,cell count,[15]; [22],8720
same,cell count,[15]; [23],9220
same,z-score,[16]; [24],-0.166 (inactive)
same,z-score,[16]; [25],0.363
N[C@@H](CC(=O)O)C(=O)O,nuclear beta-catenin stimulation,[2]; at 10 µM,0% (inactive)
same,nuclear beta-catenin stimulation,"[2]; stimulation, at 2 µM",-0.6%
same,insulin secretion stimulation,[3],1.3% (inactive)
same,viability decrease,[4],7.1% (inactive)
same,tube area decrease,[5],-11.9% (inactive)
same,GLP1 secretion stimulation,[6],-0.5% (inactive)
same,inhibition of viability,[7],1.9% (inactive)
same,viability decrease (inhibition),[8],-18.5% (inactive)
same,viability decrease (inhibition),[9],1.6% (inactive)
same,fold change,[15]; [20],1 (inactive)
same,fold change,[15]; [21],1.56
same,cell count,[15]; [22],10800
same,cell count,[15]; [23],10700
same,outcome,[19],inactive
same,z-score,[17],0.255 (inactive)
NC(N)=NCCC[C@H](N)C(=O)O,nuclear beta-catenin stimulation,[2]; at 10 µM,-0.2% (inactive)
same,nuclear beta-catenin stimulation,"[2]; stimulation, at 2 µM",2.5%
same,insulin secretion stimulation,[3],0.9% (active)
same,viability decrease,[4],2.3% (inactive)
same,tube area decrease,[5],-23.7% (inactive)
same,GLP1 secretion stimulation,[6],2.9% (inactive)
same,inhibition of viability,[7],-16.4% (inactive)
same,viability decrease (inhibition),[8],8.2% (inactive)
same,viability decrease (inhibition),[9],0% (inactive)
same,fold change,[15]; [20],0.976 (inactive)
same,fold change,[15]; [21],1.65
same,cell count,[15]; [22],10400
same,cell count,[15]; [23],10700
same,outcome,[19],inactive
same,z-score,[17],0.285 (inactive)
COC(=O)C1=C(C)NC(C)=C(C(=O)OC(C)(C)CN(C)CCC(c2ccccc2)c2ccccc2)C1c1cccc([N+](=O)[O-])c1 (stereo unspecified),nuclear beta-catenin stimulation,[2]; at 10 µM,22.4% (inactive)
same,nuclear beta-catenin stimulation,"[2]; stimulation, at 2 µM",-0.9%
same,insulin secretion stimulation,[3],1.3% (inactive)
same,viability decrease,[4],93.2% (active)
same,tube area decrease,[5],90.2% (active)
same,GLP1 secretion stimulation,[6],-3.7% (inactive)
same,inhibition of viability,[7],94% (active)
same,viability decrease (inhibition),[8],127% (active)
same,viability decrease (inhibition),[9],92.5% (active)
same,fold change,[15]; [20],1.26 (inactive) and 0.934 (inactive)
same,fold change,[15]; [21],1.89 and 0.993
same,cell count,[15]; [22],1980 and 4820
same,cell count,[15]; [23],1570 and 5160
same,outcome,[19],active
same,z-score,[16]; [24],-0.809 (inactive)
same,z-score,[16]; [25],-0.0835
same,z-score,[17],-1.52 (inactive) and -2.66 (inactive)
CCn1c(=O)c2c(nc(C=Cc3ccc(OC)c(OC)c3)n2C)n(CC)c1=O,nuclear beta-catenin stimulation,[2]; at 10 µM,-0.2% (inactive)
same,nuclear beta-catenin stimulation,"[2]; stimulation, at 2 µM",-0.6%
same,insulin secretion stimulation,[3],-0.7% (inactive)
same,viability decrease,[4],-2.3% (inactive)
same,tube area decrease,[5],14.4% (inactive)
same,GLP1 secretion stimulation,[6],-3% (inactive)
same,inhibition of viability,[7],-3.5% (inactive)
same,viability decrease (inhibition),[8],4.6% (inactive)
same,viability decrease (inhibition),[9],-22% (inactive)
same,fold change,[15]; [20],0.891 (inactive)
same,fold change,[15]; [21],0.866
same,cell count,[15]; [22],8640
same,cell count,[15]; [23],9700
same,z-score,[16]; [24],0.103 (inactive)
same,z-score,[16]; [25],0.0933
C(=C\c1ccccc1)/CN1CCN(C(c2ccccc2)c2ccccc2)CC1,parasite load remaining,[1],32.6% (inactive) and 111% (inactive)
same,viability,[1],52.6% and 87.5%
same,nuclear beta-catenin stimulation,[2]; at 10 µM,1.7% (inactive)
same,nuclear beta-catenin stimulation,"[2]; stimulation, at 2 µM",0.3%
same,insulin secretion stimulation,[3],-1.8% (inactive)
same,viability decrease,[4],88.8% (active)
same,tube area decrease,[5],26.3% (inactive)
same,GLP1 secretion stimulation,[6],-2.7% (inactive)
same,inhibition of viability,[7],84.4% (active)
same,viability decrease (inhibition),[8],97.3% (active)
same,viability decrease (inhibition),[9],99.3% (active)
same,fold change,[15]; [20],0.969 (inactive) and 0.928 (inactive)
same,fold change,[15]; [21],1.77 and 1.18
same,cell count,[15]; [22],7700 and 8780
same,cell count,[15]; [23],7950 and 9460
same,outcome,[19],inactive
same,z-score,[16]; [24],0.0624 (inactive)
same,z-score,[16]; [25],-0.105
same,z-score,[17],-0.01 (inactive)
